Pf apPOL inh: Pf-apPOL DNA polymerase inhibition; Recombinant Pf-apPOL, molecular beacon fluorescence, 1.5 h; inhibition, % at 10 µM; 210,000 tested, 0.25% active
mHTT CaM bind: mHTT-calmodulin interaction abrogation | inhibition, % at 15 µM | AlphaScreen His-mHTT/GST-CaM binding, luminescence | 190,000 tested, 3.6% active;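 further: 0% = both proteins with DMSO and 100% = one protein alone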
* = called active by the depositor; / = no result shown. Hits are enriched below; roughly 3.5% of the tested compounds scored in any of these assays. No stated cut-off is given here; in the data, active means inhibition above about 50%; inactive means the rest.

SMILES	Pf apPOL inh	mHTT CaM bind
COc1ccccc1C1Oc2ccccc2C2=C1C(c1ccc(C)cc1)n1ncnc1N2 (stereo unspecified)	-1	15
Cc1ccc(/C=C2\SC(c3ccccc3)=NC2=O)o1	-6	56*
CCOc1ccc(CCNC(=O)Cn2nnc(-c3ccc(F)cc3)n2)cc1OCC	-41	-1
O=C(CC1CCCCC1)NCc1ccc2[nH]c3c(c2c1)CCCC3	-5	92*
COc1ccc2c(c1)c(CN1CCC(C(=O)NCCN(C)Cc3ccccc3)CC1)cn2C	3	8
Cc1cccc2nc(CSc3ncc(C#N)c(N)n3)cc(=O)n12	5	10
Cc1cccc(OCC(=O)NC(C)(C)C)c1C	-1	-4
COc1ccc(OC)c(CN2CCc3nc(N4CCCC4)ncc3C2)c1	7	0
C=CCOc1ccc(C=Nc2ccc(OC)cc2)c(O)c1	-2	0
Clc1ccc(-c2cn3cccnc3n2)cc1	-7	-6
COc1ccc(NC(NC(=O)c2cc([N+](=O)[O-])cc([N+](=O)[O-])c2)C(Cl)(Cl)Cl)cc1 (stereo unspecified)	-6	69*
COc1ccccc1N1CCN(C(=O)c2ccc(Cl)c(Cl)c2)CC1	-5	41
CC1CC(C)CN(C(=O)c2ccc(Cl)cc2[N+](=O)[O-])C1 (stereo unspecified)	2	0
CCCC(=O)NC(C)c1nc2ccccc2n1Cc1ccccc1F (stereo unspecified)	-1	4
COc1cccc(NC(=O)N2CCC3(CC2)NC(=O)c2cc(Cl)ccc2N3C)c1	2	-1
O=C(c1ccccc1)N1CCCC(c2ccnc(Nc3ccc(F)cc3)n2)C1 (stereo unspecified)	-7	91*
CC(C)Sc1ccc(Cc2nnc(NC(=O)Cc3ccc(F)cc3)o2)cc1	-21	-18
c1cnc(-c2n[nH]c(C3CCN(CC4CCCCC4)CC3)n2)cn1	-5	-1
COc1ccc(-c2cc3nc4c(c(=O)n3[nH]2)CN(C(=O)NCc2ccc(F)cc2)CC4)cc1	10	58*
CC(=O)N1c2ccccc2NC2=C(C(=O)CC(C)(C)C2)C1CC1CC=C(C)C1(C)C (stereo unspecified)	0	31
O=C(c1csc(N2CCN(c3ccccc3F)CC2)n1)N1CCCCCC1	-3	28
COc1ccc(C2=NN3C(C2)c2ccccc2OC32CCCCC2)cc1 (stereo unspecified)	-12	25
Cc1nnc(NC(=O)C2CC(=O)N(CCc3c[nH]c4ccc(Cl)cc34)C2)s1 (stereo unspecified)	0	12
COc1cccc2sc(Nc3nnc(-c4cccs4)o3)nc12	-265	76*
O=c1c2ccccc2oc2ccc(-c3ccoc3)cc12	17	33
SMILES	Pf apPOL inh	mHTT CaM bind
O=C(Nc1ccc2c(c1)OCCO2)C1CCCN(c2cnn(Cc3ccccc3)c(=O)c2)C1 (stereo unspecified)	-4	35
C#CCN1C(=O)C(O)(CC(=O)c2cccc(Br)c2)c2ccccc21 (stereo unspecified)	0	5
N#Cc1c(N2CCCCC2)ncc2c(=O)c3ccccc3[nH]c12	0	4
COc1ccc2c(CC(=O)O)coc2c1	-8	/
COc1cccc(C2CC(C(F)(F)F)n3ncc(C(=O)NCC(C)C)c3N2)c1 (stereo unspecified)	2	-7
COc1cc(OC)cc(C2=Cc3ccc(OC)cc3C(CC(C)=O)N2c2ccc(-c3cncnc3)cc2)c1 (stereo unspecified)	-4	37
COc1ccccc1N1CCN(CC(O)COc2ccc(C)c(C)c2)CC1 (stereo unspecified)	-2	38
Cc1cccc(C(=O)N2CCC(CCOc3ccccc3)CC2)c1	-4	-12
COc1ccc(/C=C2\N=C(c3cc([N+](=O)[O-])ccc3Cl)OC2=O)c(OC)c1	-7	4
O=C(CSc1nnc(OC(=O)c2cccs2)n1C1Cc2ccccc2C1)c1ccc2c(c1)OCCO2	-13	/
COc1ccc(OC)c(C2CC(c3ccc(Br)cc3)Nc3nnnn32)c1 (stereo unspecified)	-7	58*
O=C(NCCCN1CCN(c2cccc(Cl)c2)CC1)C1(n2cccc2)CCCCC1	-13	98*
Cc1ccc(NC(=O)c2cc(S(=O)(=O)N3CCc4ccccc4C3)ccc2F)cc1Cl	-4	-1
O=C1CC(Nc2c[nH]c(=O)[nH]c2=O)C(=O)N1c1ccccc1Cl (stereo unspecified)	-3	-3
CC(=O)Nc1ccc(Nc2nc(-c3c(C)nc4ccccn34)cs2)cc1	-4	21
O=[N+]([O-])c1ccc(C=NCCOCCOCCN=Cc2ccc([N+](=O)[O-])cc2)cc1	10	1
O=C(Cc1ccc(F)cc1)Nc1nnc(-c2ccc3c(c2)CCCC3)o1	-6	-10
COc1ccc(N=Cc2ccc(Br)c([N+](=O)[O-])c2)cc1OC	2	54*
CNC(=O)c1cc(C)nc2ccc(C)cc12	84*	-1
COc1ccc(NC(=O)C(N)Cc2c[nH]c3ccccc23)cc1 (stereo unspecified)	-18	46
COc1cc(C=Nc2c(-c3ccc(O)c(OC)c3)nc3ccccn23)ccc1O	7	60*
Cc1nn(-c2cccc(Cl)c2)c(C)c1C(=O)NCC(C)C	-4	10
O=C1C=C(NCC2CCCO2)C2(CCCCC2)O1 (stereo unspecified)	-1	2
CC(C)C(=O)Nc1ccc2c(c1)CN(Cc1ccccc1F)C(=O)CO2	-4	-1
COc1ccc(/C=C2/SC(N3CCC(C)CC3)=NC2=O)c(OC)c1	-4	58*
SMILES	Pf apPOL inh	mHTT CaM bind
COc1ccc(/C=C2/C(=O)N(c3ccc(Cl)c(Cl)c3)N=C2C)cc1[N+](=O)[O-]	2	12
CCCC(C(=O)O)N1C(=O)C(=Cc2ccccc2OC)SC1=S (stereo unspecified)	-60	60*
O=S(=O)(O)c1cc(-c2nnc(-c3ccccn3)nc2-c2ccc(S(=O)(=O)O)o2)co1	/	100*
COC(=O)c1ccc(C(=O)Nc2nnc(Cc3ccc4c(c3)OCO4)o2)cc1	-49	57*
O=C(C1c2ccccc2CCN1C(=O)C1CC1)N1CCN(c2ccc(F)cc2)CC1 (stereo unspecified)	-2	55*
Cc1ccc(NC(=O)Cc2nc(-c3ccccc3)n[nH]2)cc1F	-6	-4
COc1ccc2c(c1)CN(c1ccc(C)c(Cl)c1)CO2	-4	77*
O=C(CCCc1ccccc1)NCc1ccccn1	-10	0
COc1ccccc1CNC(=O)C(=O)NCCN1CCOC(c2ccccc2)C1 (stereo unspecified)	1	5
O=C(Cn1c(N2CCCCC2)nc2ccccc2c1=O)NCc1ccc(Cl)cc1	-5	2
CCN(CC)Cc1c(O)ccc2c1OC(=Cc1cccc(C)c1)C2=O	-3	26
COc1ccc(C=C2Oc3c(ccc4c3CN(Cc3ccccn3)CO4)C2=O)c(OC)c1	-89	100*
O=C(COc1ccccc1[N+](=O)[O-])Nc1ccc(N2CCCC2)cc1	54*	34
FC(F)(F)c1cccc(CN2CC(c3nc(Cc4ccccc4)no3)C2)c1	-4	62*
COc1ccc(-n2nc(C(=O)NCC(=O)NCc3ccccc3)c3ccccc3c2=O)cc1Cl	-6	98*
COc1ccccc1N=Cc1ccc(O)c2c1OC(N)=C(C#N)C2c1cccc([N+](=O)[O-])c1 (stereo unspecified)	-8	77*

Source: PubChem (University of Kansas High Throughput Screening Laboratory)
